# Many of the other results were omitted from the sample, so hits are more common in it than they were.
# SARS PLpro yeast – blocks SARS-CoV papain-like protease in a yeast assay | S. cerevisiae expressing SARS-CoV PLpro, growth rescue | Potency, µM (highest dose often 32.9 µM), for the others: top-dose activity, positive = growth rescue, hits mostly activators | actives 0.19% (n = 330,000) | AID 485353; calls by dose curve; further: potency means the concentration at half of the fitted maximal effect; 0% is about no effect; nearly all actives have a fitted effect of over 55% in size
# AmpC inh detg – AmpC beta-lactamase inhibition with detergent present | P00811 | AmpC hydrolysis of nitrocefin, absorbance 480 nm, 0.01% Triton | Potency, µM (titrated, usually from 114 µM), without a hit: top-dose activity change, negative = inhibition, usual class: inhibitors | actives 0.041% (n = 370,000) | AID 485294;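 further: potency means the concentration at half of the fitted maximal effect; 0% = no-compound wells and -100% = no-enzyme wells; nearly all actives have a fitted effect of over 25% in size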
# Target sequence (P00811 whole entry, looked up): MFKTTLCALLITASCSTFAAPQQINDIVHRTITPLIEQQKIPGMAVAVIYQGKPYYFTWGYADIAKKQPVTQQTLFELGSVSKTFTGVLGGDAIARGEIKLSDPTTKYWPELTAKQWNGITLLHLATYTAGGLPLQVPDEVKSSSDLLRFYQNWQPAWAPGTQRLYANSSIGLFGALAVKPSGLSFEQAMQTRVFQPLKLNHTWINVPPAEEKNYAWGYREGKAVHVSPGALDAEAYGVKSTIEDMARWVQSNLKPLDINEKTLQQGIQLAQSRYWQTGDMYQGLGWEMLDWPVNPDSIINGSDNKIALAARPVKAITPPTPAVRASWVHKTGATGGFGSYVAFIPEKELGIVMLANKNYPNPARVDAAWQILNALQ
#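 20 mM phosphate pH 7.0 + 0.01% (detergent screen) or 0.0001% Triton X-100; 5.3 nM AmpC reagent; cpd preinc 15 min RT; nitrocefin (800 uM stock) to start; A480 q20 s × 4 min; Activity was normalised to no-enzyme and no-compound control wells.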
# Shiga toxin inh – blocks Shiga toxin action in Vero cells; inhibition, % at 38.7 µM; Vero cells, Shiga toxin protein synthesis inhibition reporter; actives 9.2% (n = 290,000); in the data active means inhibition mostly above about 28%, no sharp cut-off; inactive means mostly below about 43%; further: 0% is about no effect
# AMA1 RON2 block – inhibitors of Plasmodium falciparum AMA1-RON2 interaction | Potency, µM (highest dose often 58.2 µM), inactives show top-dose activity change, negative = inhibition, usual class: inhibitors | AID 720542 | actives 0.2% (n = 360,000) | AlphaScreen AMA1-biotinylated RON2 peptide binding;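 further: potency means the concentration at half of the fitted maximal effect; 0% = vehicle wells and -100% = peptide control; nearly all actives have a fitted effect of over 45% in size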
#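 AMA1 (3D7) with his tag at 25 nM final met compounds first, then biotinylated RON2 peptide at 25 nM; detection used donor plus acceptor beads, 10 µg/mL apiece, read by AlphaScreen after 30 min at room temperature.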
# CHX counter – affects cycloheximide protein synthesis inhibition readout, counter-screen; cell reporter, cycloheximide protein synthesis inhibition counterscreen; AID 2314; max response, %; actives 12% (n = 300,000); in the data active means max response mostly above about 13%, no sharp cut-off; inactive means mostly below about 14%; further: read at 38.3 µM for the half of the compounds with a filed dose; 0% is about no effect
# AmpC no deterg – AmpC beta-lactamase inhibition without detergent. Potency, µM (doses to about 57.1 µM), for inactives: at the highest dose activity change, negative = inhibition, actives largely listed as inhibitors. actives 0.52% (n = 330,000). AID 485341. AmpC nitrocefin hydrolysis, absorbance 480 nm, 0.0001% Triton. P00811;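 further: potency means the concentration at half of the fitted maximal effect; plate controls were no compound for no effect and no enzyme for full effect; nearly all actives have a fitted effect of over 20% in size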
#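 AmpC (5.3 nM in the dispensed reagent) in 20 mM phosphate pH 7.0 with 0.01% (detergent screen) or 0.0001% Triton X-100 was preincubated with compounds for 15 min at room temperature. Nitrocefin was then added from an 800 uM solution, and hydrolysis was followed at 480 nm.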
# The depositor's hits bear a star; u = inconclusive; x = no result shown; + = active, no number; [ ] = remark or other dose. Unless noted, the call rests on the fitted dose curve; in most records, active means well fitted curve in the direction sought with a large enough effect; inconclusive means small, poorly fitted or top-dose-only effect, or another doubt; inactive means no such curve, though single readings can be large; an effect the other way counts as inactive or inconclusive.
SMILES,SARS PLpro yeast,AmpC inh detg,Shiga toxin inh,AMA1 RON2 block,CHX counter,AmpC no deterg
Nc1nnc(SCc2ccc(F)cc2Cl)s1,-14%,-12%,47*,21%,31*,-27%
Cc1cc(NC2CCCCC2)nc2ccccc12,-1%,u,34,-26%,7,-27%
Cc1occc1C(=O)N/N=C/c1cccnc1,-11%,-6%,75*,0%,25*,-17%
CCC(=O)NCCn1ccc2ccccc21,-1%,-17%,12,-8%,-2,-14%
CC(=O)c1ccccc1NC(=O)COC(=O)c1cc(C)oc1C,4%,2%,x,-3%,x,-12%
CC(Cc1cccnc1)NC(=O)c1cc(COc2c(F)cccc2F)on1 (stereo not given),-4%,u,16,-9%,0,-11%
CNC(=S)Nc1cccc(C(=O)O)c1,0%,-10%,-6,4%,-1,-20%
Cc1ccc(C(=O)Nc2ccc(F)cc2F)o1,-4%,3%,34,-5%,44*,-10%
COc1ccc2c(c1O)-c1ccccc1CCN(C)C2,1%,9%,-6,11%,-1,-12%
COc1ccccc1Cc1nc(-c2ccc(Br)o2)no1,-10%,u,78,7%,34*,-32%
CC(=O)c1ccc(NC(=O)c2noc3c2CCC3)cc1,1%,u,64*,-19%,10,u
CN(Cc1nccn1C)C(=O)c1ccc2nc(Cc3ccccc3F)oc2c1,2%,1%,69*,4%,55*,14%
CCOc1ccc2nc(/N=C/c3c(C)[nH]n(-c4ccccc4)c3=O)sc2c1,-47%,u,61*,12%,30*,-24%
CC1CC=CC2C1C(=O)N(Cc1ccccc1)C2c1ccc(-c2ccc(F)cc2)cc1F (stereo not given),x,x,15,x,-4,x
Clc1ccc(-c2cc(COc3ccccc3)on2)cc1,1%,-4%,105*,0%,38*,-1%
CCn1c(O)c(/C=C/C=C/C=Nc2ccccc2)sc1=S,0%,6%,11,27%,-1,-30%
O=C(Oc1ccc2ccccc2c1Br)N1CCCCCC1,-13%,-4%,117*,31%,36*,-4%
Cc1nc2[nH]c(=S)[nH]c(=O)c2nc1C,x,x,x,10%,x,x
O=C(Nc1ccc(Br)c(Cl)c1)c1ccco1,-35%,-1%,76*,33%,41*,-26%
Cc1ccc2c(O)c(C)c(=O)[nH]c2n1,-1%,-2%,-8,-10%,-3,7%
CCN(CC)Cc1cc(NC2=NS(=O)(=O)c3ccccc32)ccc1OC(=O)c1ccccc1,3%,-11%,2,5%,1,-29%
CCOc1ccccc1NC(=O)c1nc(S(=O)(=O)Cc2cccc(C)c2)ncc1Cl,-9%,-11%,-13,0%,0,-18%
CC(C)(C)NC(=O)NC(=O)CN1CCN(c2ncc(C(F)(F)F)cc2Cl)CC1,27%,7%,19,-27%,7,-1%
CCOc1ccc(N2C(=O)/C(=C/c3cc(OC)c(OC)c(OC)c3)N(CC(=O)OC)C2=S)cc1,1%,u,-7,-10%,-3,72%
COc1ccccc1C(=O)C1CCCN(C(=O)CCc2ccccn2)C1 (stereo not given),-1%,10%,25,10%,7,5%
SMILES,SARS PLpro yeast,AmpC inh detg,Shiga toxin inh,AMA1 RON2 block,CHX counter,AmpC no deterg
CC(C)CCNC(=O)CSc1nc2ccsc2c(=O)n1NC(=O)c1ccccc1,7%,u,13,-1%,26*,-44%
CC(C)CN(C)C(=O)CCc1nnc(Cc2ccc(-c3ccccc3)cc2)o1,0%,-3%,38,-5%,22*,197%
Cc1occc1C(=O)N/N=C/c1ccc(-c2ccccc2)cc1,-41%,-3%,75*,8%,37*,-31%
Cc1cccc(NC(=O)c2ccc([N+](=O)[O-])s2)n1,-10%,3%,61*,4%,61*,-10%
O=C(c1cccnc1)N1CCN(Cc2ccccc2Br)CC1,6%,-8%,-16,u,2,-4%
Cc1ccc(-c2ccccc2)n1-c1ccc(C(=O)O)cc1,-12%,3%,24,-7%,15*,-50%
N#C/C(=C\c1ccc([N+](=O)[O-])cc1)c1ccccn1,-3%,7%,49*,-17%,29*,-15%
Cc1ccc(-c2ccc(/C=C(\C#N)C(N)=S)n2C)cc1,0%,2%,61*,-8%,59*,-41%
Oc1ccc(-c2nc3ccccn3c2NCc2ccco2)cc1,-4%,-9%,37*,0%,35*,-20%
N#CCC(=O)Nc1ccc(C(=O)NCCC(c2ccccc2)c2ccccc2)cc1,-3%,-3%,30,5%,-4,7.9µM*
C/C(=N\O)c1ccc2c(c1)CC(C)O2 (stereo not given),0%,4%,19,1%,13*,-9%
CCn1c(SCC(=O)c2ccc3c(c2)OCCO3)nnc1C(C)C,2%,-11%,35,0%,19*,4%
Cc1cc(C(=O)COC(=O)c2n[nH]c3ccccc23)c(C)n1CC1CCCO1 (stereo not given),-9%,u,44,-12%,38*,15%
COc1ccc2c(c1OC)C(=O)N(c1ccc(C)cc1)C2,1%,3%,86*,u,54*,5%
CSCCNC(=O)c1ccc(OC2CCN(CCc3ccccc3)CC2)cc1,0%,11%,27,-5%,15*,-5%
O=C(CSc1ncc(-c2ccccc2)n1CC1CCCO1)N1CCCCC1 (stereo not given),7%,-4%,30,-4%,11,46%
COc1ccc(-c2cc(=O)c3cc(OC)c(OC)cc3[nH]2)cc1,11%,u,-7,3%,-4,-21%
O=C(Nc1cc(Cl)ncn1)c1ccccc1,x,x,x,19%,x,x
O=C(C/C=N/OCc1ccc(Cl)cc1)c1cnc(-c2ccccc2)s1,-10%,-8%,31,24%,-3,-53%
CSC12CCCN(CCC(C(C)(C)C)C1)C2=O (stereo not given),x,x,x,25%,x,x
Clc1ccc(-c2cn3cccnc3n2)cc1,1%,-11%,22,-3%,19*,-10%
N#Cc1ccccc1NC(=O)COC(=O)c1cccs1,1%,x,x,7%,x,-20%
C/C(=N\N1CCN(Cc2ccccc2)CC1)c1ccco1,0%,6%,53*,0%,15,3%
O=C(N/N=C/c1cccc([N+](=O)[O-])c1O)c1cccs1,u,0%,+,11%,38*,-11%
COc1ccc(C2C(C#N)=C(N)N3C(=C2C#N)Sc2ccccc23)cc1 (stereo not given),-16%,-13%,43,x,20*,-19%
CNc1nc2ccccc2n1CC(=O)c1ccccc1,-5%,-17%,20,11%,22*,-32%

# From PubChem BioAssay
